Screening results from PubChem BioAssay.
Nrf2 activator: activates Nrf2 signaling. hit rate 0.31% among 410,000. AREc32 ARE-luciferase reporter (MCF7-derived line), luminescence, 24 h. Potency, µM (top dose mostly 46.1 µM), for inactives: top-dose activation, hits mostly activators; also: % of control where 0% means no effect; nearly all actives have a fitted effect of over 65% in size
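For detection, Steady-Glo was added and plates sat 30 min at RT; before that, AREc32_Fluc cells grown overnight in OPTI-MEM/5% FBS had been treated with 23 nL compound for 24 hr at 37 deg C.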
Nrf2 inh: blocks Nrf2 signaling; AID 504444; A549 ARE-Fluc reporter, luciferase luminescence, 18-24 h; Potency, µM (doses to about 46 µM), for the others: top-dose activity change, negative = inhibition, hits mostly inhibitors; hit rate 2.1% among 360,000; also: % is scaled to controls: 0 for no effect and ±100 for the full control effect; nearly all actives have a fitted effect of over 60% in size
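Reporter: ARE-Fluc in A549. Exposure: 18-24 h, 37 °C, 5% CO2, 5% FBS OPTI-MEM. Readouts: fluorescent cytotoxicity (CellTiter-Fluor), then luminescent Nrf2 signal after BugLite.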
Pin1 inh: inhibitors of human Pin1; Pin1 FP peptide displacement, HiFluor488, 10 min; Potency, µM (doses to about 115 µM), for the others: at the highest dose activity, negative = inhibition, usual class: inhibitors; AID 504891; Q13526; hit rate 0.009% among 390,000; active = well fitted inhibition curve with a large enough effect in the polarisation, with a control signal flat, not every such curve was filed as active; inconclusive = small, poorly fitted or top-dose-only effect, or effect the other way, or a change in a side signal; inactive = no such curve, though single readings can be large or run the other way; the % refers to the polarisation; also: % is scaled to controls: 0 for no effect and ±100 for the full control effect
Target sequence (Q13526 whole entry, looked up): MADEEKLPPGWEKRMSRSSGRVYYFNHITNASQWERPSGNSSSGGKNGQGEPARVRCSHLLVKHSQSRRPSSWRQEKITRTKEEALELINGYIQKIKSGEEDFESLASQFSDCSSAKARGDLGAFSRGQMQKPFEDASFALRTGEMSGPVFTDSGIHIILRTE
A549 viability: A549 cytotoxicity, counter-screen for Nrf2 inhibitors. A549 ARE-Fluc cells, CellTiter-Fluor viability, 18-24 h. Potency, µM (titrated, usually from 46 µM), inactives show at the highest dose activity change, negative = cytotoxicity, hits mostly inhibitors. hit rate 0.16% among 390,000; also: % is scaled to controls: 0 for no effect and ±100 for the full control effect
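A549 ARE-Fluc cells in 5% FBS OPTI-MEM, 5000 cells/well, rested 2 h then exposed to compounds in concentration-response for 18-24 h at 37 °C. Viability by CellTiter-Fluor fluorescence (Ex 405/Em 525) after 30 min; luciferase luminescence (BugLite, 15 min, RT) read afterwards.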
An asterisk follows results filed as active; ? = inconclusive; · = no result given; [ ] = remark or other dose. Hits are enriched below; roughly 2.2% of the tested compounds scored in any of these assays. Unless noted, calls follow the shape of the dose curve; as a rule, active = well fitted curve in the direction sought with a large enough effect; inconclusive = small, poorly fitted or top-dose-only effect, or another doubt; inactive = no such curve, though single readings can be large; an effect the other way counts as inactive or inconclusive. Potency is read from the fitted curve at half-maximal effect.

SMILES | Nrf2 activator | Nrf2 inh | Pin1 inh | A549 viability
Cc1cccc(C)c1NC(=O)N1CCN(c2nc3ccccc3s2)CC1 | 0.6% | 4.61µM* | 1.6% | -18.0%
CC(=O)Nc1cc(C(=O)OCC(=O)c2ccc(Cl)cc2Cl)ccc1C | -0.4% | ? | 1.8% | -10.6%
CCC1CC=CC2C1C(=O)N(Cc1ccccc1)C2c1ccc(OC)c(Cl)c1 (stereo not given) | · | ? | ? | -5.6%
O=S(=O)(c1ccc(Br)cc1)c1cnc2ccccc2n1 | 23.1% | -3.8% | -12.4% | 0.1%
COc1ccc(C2/C=C\CN(C(=O)Nc3ccccc3)CC(=O)N2Cc2ccc(F)cc2)cc1 (stereo not given) | -0.4% | -8.9% | 2.8% | -0.6%
Cc1ccc(S(=O)(=O)Nc2ccc(-n3c(C)nc4ccccc4c3=O)cc2)cc1 | -0.7% | 18.4µM* | 6.9% | 0.3%
N#Cc1nc(NCC2CC2)nc(Nc2ccccc2)n1 | · | -1.0% | 2.4% | -6.7%
CCOc1ccc(CCNC(=O)Cn2c(-c3cccs3)cc3ccccc32)cc1 | 0.1% | 14.2% | -0.1% | 1.2%
CN(Cc1ccc(F)cc1)C(=O)c1cccc(S(=O)(=O)N2CCN(c3ccc(F)cc3)CC2)c1 | 0.5% | 18.4µM* | 1.3% | -15.8%
CN1/C(=C\C=N\O)C(C)(C)c2ccccc21 | 0.2% | -1.5% | 0.5% | 0.4%
CCC(=O)Nc1ccccc1-c1nc2ccccc2n(CC(=O)c2ccc(Cl)cc2)c1=O | 0.1% | 4.4% | 81.5% | 2.4%
Oc1ccccc1C1C=C(c2ccc3c(c2)OCO3)NC(c2cccc(Cl)c2)N1 (stereo not given) | · | 7.8% | -0.5% | 6.7%
Cc1cc(C(=O)NC2CCCc3c2cnn3-c2ccc(C(C)(C)C)cc2)nn1C (stereo not given) | 3.0% | 2.59µM* | 0.9% | -21.3%
NC(=O)C1CCN(c2oc(-c3ccc(F)cc3)nc2S(=O)(=O)c2ccccc2)CC1 | -0.7% | 3.9% | -2.5% | -2.0%
COc1ccc(CN(C)C(=O)c2cccc(S(=O)(=O)N3CCCc4ccccc43)c2)c(OC)c1OC | -0.9% | 23.1µM* | 6.4% | ?
COc1ccc(C(=O)C[n+]2ccc3ccccc3c2C)cc1 | 9.2% | ? | -9.6% | -14.7%
CC(C)C(=O)Nc1cccc(C(=O)OCC(=O)c2ccc(Cl)cc2Cl)c1 | 0.6% | 20.6µM* | -9.0% | ?
CCc1ccc([C@@H]2CC=C(C(=O)O)[C@H](c3ccccc3)N2S(=O)(=O)c2ccc(C)cc2)cc1 | -0.7% | 3.1% | -7.8% | -7.8%
Cc1ccc(NC(=O)CSc2ccccc2NC(=O)c2ccccc2)cc1Cl | 4.5% | ? | 13.5% | -23.3%
CCOC1(c2ccccc2)CC1C(=O)N/N=C/c1cccc([N+](=O)[O-])c1 (stereo not given) | 9.1% | 18.4µM* | 0.0% | -7.5%
CCOc1ccc(-n2c(N)c(C(=O)NCc3ccco3)c3nc4ccccc4nc32)cc1 | 11.2µM* | 21.3% | 24.3% | 6.2%
Cc1ccc(N2C(=O)CS(=O)(=O)C23C(=O)N(Cc2ccccc2C)c2ccccc23)cc1Cl (stereo not given) | -0.9% | ? | 25.2% | 17.2%
O=C(NC1CCN(Cc2ccccc2)CC1)c1cccc(S(=O)(=O)Nc2ccc(F)cc2)c1 | 0.1% | 16.4µM* | -3.1% | ?
Cc1ccc(S(=O)(=O)N2[C@@H](c3ccc(Br)cc3)C(C(=O)O)=CC[C@H]2c2ccc(C(C)C)cc2)cc1 | 3.8% | ? | · | ?
Cc1ccccc1Cn1c2ccccc2c2cnn(CC(=O)NCCCc3ccccc3)c(=O)c21 | -0.6% | 1.9% | 12.3% | 3.1%
SMILES | Nrf2 activator | Nrf2 inh | Pin1 inh | A549 viability
O=C(Nc1ccc(Cl)cc1)C1CCN(C(=O)NC2CCCCC2)CC1 | -0.2% | -23.0% | 6.9% | -4.3%
CC(C)Oc1ccc(CNC(=O)CCCN2C(=O)c3cccnc3Oc3ccc(Cl)cc32)cc1 | 3.1% | ? | ? | -3.1%
Cc1cccc(S(=O)(=O)C(C#N)c2nc3ccccc3nc2N2CC(C)OC(C)C2)c1 (stereo not given) | -0.3% | 16.4µM* | -1.8% | -23.2%
Cc1ccc2c(CN3CCN(S(=O)(=O)c4ccc5c(c4)OCCO5)CC3)cc(=O)oc2c1C | 0.6% | 16.4µM* | ? | -19.1%
COc1cccc(CN(C)C(=O)CNC(=O)c2sc3ccccc3c2Cl)c1OC | 2.8% | 25.9µM* | 9.1% | -17.0%
CC(=O)Nc1cccc(NC(=O)c2cc(-c3cccnc3)nc3ccc(Br)cc23)c1 | -0.2% | 11.6µM* | 19.8% | ?
Cc1ccc[n+](CC2OCc3ccccc3CO2)c1 | -0.7% | 7.31µM* | -8.5% | 0.4%
O=C(CN1CCN(Cc2ccccc2)CC1)N/N=C\C=C/c1ccco1 | 6.31µM* | ? | -0.2% | -5.1%
CN(CC(=O)Nc1ccc(Cl)c(C(F)(F)F)c1)C(=O)C1CCN(C(=O)c2ccc(Cl)cc2)CC1 | -0.7% | 23.1µM* | ? | ?
c1csc(-c2nc3ccccn3c2Nc2ccc3c(c2)OCCO3)c1 | -0.4% | 23.1µM* | 0.7% | -21.8%
N#CC1=C(N)Oc2cc3ccccc3cc2C1c1cccs1 (stereo not given) | 2.0% | -23.3% | 10.6% | -17.2%
Cc1ccc(S(=O)(=O)c2c(N)n(/N=C/c3ccco3)c3nc4ccccc4nc23)cc1 | -0.2% | ? | ? | -4.6%
CCOC(=O)c1ccc(NC(=O)CCc2nc(-c3ccccc3Cl)no2)cc1 | -0.2% | 16.4µM* | -1.6% | -19.3%
COc1ccccc1-c1nc(-c2ccncc2)no1 | 3.7% | ? | 2.4% | -2.9%
Cc1cccc(OCc2nnc(SCC(=O)Nc3ccc(C)cc3C)o2)c1 | 1.0% | 1.3% | -2.4% | 22.0%
Cc1cccc(/C=C(\c2nc3ccccc3[nH]2)S(=O)(=O)c2ccccc2)c1 | ? | 23.1µM* | -3.7% | ?
COc1ccc(Cn2cc(C(=O)c3ccc(Cl)cc3)c(=O)c3cc4c(cc32)OCO4)cc1 | -0.1% | ? | 43.1% | ?
O=c1[nH]c2ccccc2nc1-c1ccccc1 | 3.9% | ? | 1.0% | -3.8%
CCn1c2c(c(=N)c3ccccc31)CCC2 | 0.0% | 13µM* | -3.1% | -9.7%
c1c[nH]c(C2CCN(c3ncc(-c4ccc5c(c4)OCCCO5)s3)CC2)n1 | · | · | 4.3% | ·
c1ccc(CNCc2nnc(-c3cc4ccccc4[nH]3)s2)cc1 | · | ? | -1.9% | -1.6%
O=C(Nc1nc(-c2ccccc2)cs1)c1cccc([N+](=O)[O-])c1 | 5.3% | 8.2µM* | 3.3% | -24.2%
Cc1ccsc1-c1nc(CSCC(=O)N2CCN(c3ccccc3)CC2)c(C)o1 | 3.4% | ? | 18.0% | 3.4%
COc1ccccc1NC(=O)C1=C(C)N(c2ccccc2)C(=S)NC1c1cccc(C(F)(F)F)c1 (stereo not given) | -0.1% | 14.6µM* | 2.6% | -7.2%
CCCCNC(=O)CC1N=C2c3ccccc3N=C(SCC(=O)Nc3ccccc3OC)N2C1=O (stereo not given) | 0.1% | 18.4µM* | 1.5% | -22.7%
CCCCC(=O)N1C/C=C\C(c2ccc(OC)cc2)N(Cc2ccc(F)cc2)C(=O)C1Cc1ccccc1 (stereo not given) | · | 23.1µM* | 2.8% | -20.6%
CCc1ccccc1NC(=S)NCCSc1ccc(Cl)cc1 | -0.4% | 23.1µM* | 0.2% | ?
Cc1cc(C)nc(NCCCc2ccccc2)n1 | 0.3% | -6.0% | 1.4% | 11.3%
